This is a sample that favours compounds with a hit; in the whole collection about 3.2% have one here.
Vaccinia mCherry – inhibitors of vaccinia virus infection (mCherry reporter signal). Vaccinia virus mCherry reporter infection, fluorescence. Potency, µM (highest dose often 36.5 µM), for inactives: top-dose activity change, negative = inhibition, hits mostly inhibitors. actives 0.63% (n = 310,000); calls by dose curve; tested in A549 cells; further: nearly all actives have a fitted effect of over 35% in size
FMDV inh – antivirals against foot and mouth disease virus; FMDV antiviral cell-based qHTS; Potency, µM (doses to about 57.9 µM), for inactives: at the highest dose activity change, negative = inhibition, most hits filed as inhibitors; actives 1.2% (n = 410,000); AID 1159524; calls by dose curve; tested in HEK293T cells; further: read-out not given here; nearly all actives have a fitted effect of over 45% in size
Marburg entry inh – blocks Marburg virus binding to or entry into cells; Marburg virus pseudotyped entry inhibition, cell reporter; Potency, µM (doses to about 37.8 µM), for inactives: at the top dose activity change, negative = inhibition, actives largely listed as inhibitors; actives 1.8% (n = 300,000); AID 540276; calls by dose curve; tested in HEK293 cells
Vaccinia Venus – inhibitors of vaccinia virus (Venus reporter); Vaccinia virus Venus reporter expression, fluorescence; Potency, µM (titrated, usually from 36.5 µM), inactives show at the highest dose activity change, negative = inhibition, usual class: inhibitors; actives 0.46% (n = 330,000); AID 720580; calls by dose curve; tested in A549 cells; further: nearly all actives have a fitted effect of over 30% in size
LASV entry inh – Lassa virus entry inhibition | Lassa virus pseudotype entry inhibition, cell reporter | Potency, µM (titrated, usually from 37.9 µM), inactives show at the top dose activity change, negative = inhibition, most hits filed as inhibitors | actives 1.2% (n = 300,000); calls by dose curve; tested in HEK293 cells; further: nearly all actives have a fitted effect of over 50% in size
An asterisk follows results filed as active; i = inactive; ? = inconclusive; . = no result given; ! = not active in a repeat; [ ] = dose if it differs, or a comment. On the % scale 0 is the no-effect control and ±100 the full control effect; potency means the concentration at half of the fitted maximal effect.

SMILES	Vaccinia mCherry	FMDV inh	Marburg entry inh	Vaccinia Venus	LASV entry inh
COc1cc([C@@H]2c3cc4c(cc3C[C@H]3COC(=O)[C@@H]32)OCO4)cc(OC)c1O	10µM*	.	.	?	.
Cc1cc2oc(=O)c3c(c2cc1OC(=O)c1ccco1)CCCC3	.	0%	?	-9%	-23%
CC(/C=N/NC(=O)c1cc(-c2ccncc2)nc2ccccc12)=C\c1ccco1	?	-26%	2.9µM*	?	-49%[14.3 µM]
Cc1ccc(NS(=O)(=O)c2ccc(C(=O)N3CCN(c4ccccn4)CC3)cc2)cc1	.	18µM*	-24%	-27%	-14%
COc1ccccc1NS(=O)(=O)c1cccc(NC(=O)c2cncc(Br)c2)c1	-9%	-5%	3.5µM*	-28%	?
C/C(=N/NC(=O)c1cc(C2CC2)[nH]n1)c1cccs1	-4%	-74%	10µM*	-17%	2.6µM*
Cc1ccc(NC(=O)CSc2nc3ccccc3c(=O)n2CCC(=O)NC2CCCCC2)cc1C	?	0%	.	-30%	15%[46.1 µM]
COC(=O)CSc1nnc2n1C(C)(C)Cc1ccccc1-2	.	-3%	14%	.	20%
C=CCOC(=O)N[C@H](c1ccccc1)[C@H](C)C=CCC(=O)OC	.	.	9%[14.2 µM]	.	.
Cc1sc2ncnc(N3CCN(Cc4ccccc4)CC3)c2c1-c1ccccc1	-9%	28µM*	3%[46.1 µM]	0%	?
Cc1[nH]nc2c1C(c1cccs1)C(C#N)=C(N)O2 (stereo not given)	-8%	?	?	-5%	-7%
COCCNc1nc(-c2cc3ccccc3o2)cs1	-23%	0%	?	-18%	4µM*
O=C(CSc1ncccn1)NCC1Cc2cccc(-c3ncccn3)c2O1 (stereo not given)	-14%	6%	.	-7%	.
N#C/C(C(=O)NCc1ccco1)=C1\S[C@@H](Cc2ccc(Cl)cc2)C(=O)N1c1ccccc1	.	.	16%	.	.
CCN1C(=NCCCCO)N[C@@H](CCc2ccccc2)[C@H](C(=O)OC)[C@H]1C	.	.	9%[14.2 µM]	.	?
COc1ccc(N2CCN(C(=O)c3ccc4c(=O)n(CCc5ccc(OC)c(OC)c5)c(=O)[nH]c4c3)CC2)cc1	-22%	28µM*	11µM*	-14%	-26%
CC1CCN(CCNC(=S)Nc2ccc(Cl)cc2)CC1	?	38%	?	-18%	5%
CC(=O)Oc1ccc(N(C(C)=O)S(=O)(=O)c2cccs2)c2ccccc12	-2%	16µM*	12µM*	2%	14%[14.3 µM]
Cc1cc2c(c(-c3cnccn3)c1)OC(CNC(=O)c1c(F)cccc1Cl)C2 (stereo not given)	-7%	-13%	.	0%	.
COc1ccccc1CNC(=O)c1cccc(S(=O)(=O)N2CCN(c3ccc(F)cc3)CC2)c1	.	-17%	.	.	.
N#Cc1c[nH]n2c(NC3CCCC3)c(-c3ccc(Br)cc3)nc12	-18%	-14%	?	-26%	-27%[46.1 µM]
CC(=O)N1CCN(CC(=O)Nc2ccccc2Sc2ccccc2)CC1	-18%	0%	?	-19%	10µM*
O=C(CCl)Nc1cn(-c2ccccc2)nc1-c1ccc(F)cc1	?	16µM*	?	-20%	11µM*
O=C(O)/C=C/c1cnn(-c2ccccc2)c1	-3%	-67%	?	0%	2.8µM*
Cc1nc2cc(NC(=O)Nc3nccs3)ccc2n1C	-22%	.	?	-20%	13µM*
SMILES	Vaccinia mCherry	FMDV inh	Marburg entry inh	Vaccinia Venus	LASV entry inh
COc1ccc(N(C(=O)CCl)C(C(=O)NC2CCCCC2)c2cccnc2)cc1 (stereo not given)	11µM*	11µM*	?	2.8µM*	13µM*
C=CCN(c1ccccc1)S(=O)(=O)c1cccc(C(=O)N(CC)CC(=O)Nc2c(F)cccc2F)c1	-10%	2%	?	-19%	18µM*
O=S(=O)(NCc1ccc(Cl)cc1)c1ccc(N2CCCCS2(=O)=O)cc1	-20%	-18%	.	-14%	6%[46.1 µM]
Cc1ccc([C@H]2C(C#N)=C(N)Oc3cc(C)oc(=O)c32)o1	4%	25µM*	5%[46.1 µM]	4%	-3%
CCC(=O)Nc1c(C)nn(-c2ccc(C)c(C)c2)c1C	i	8%	9%	-16%	0%
CN(C(=O)CSc1nc2ccc(NC(=O)c3ccc(F)cc3)cc2s1)c1ccccc1	-13%	?	?	-28%	?
CN1CCN(S(=O)(=O)c2cccs2)CC1	i	-19%	-7%[46.1 µM]	-10%	2%
CCOC(=O)c1c2c(n(Cc3ccccc3)c1C)C(=O)C(=O)c1ccccc1-2	?	20µM*	5.6µM*	4.5µM*	?
Cc1cccnc1Nc1nc(-c2ccccc2)cs1	.	8%	.	.	.
O=C(CCN1CCN(Cc2ccccc2)CC1)NNC(=O)Cc1ccc(Cl)c(Cl)c1	28µM*	-24%	-24%	?	15%
CC(C(=O)NCCSCc1cccc(Cl)c1)N(c1ccccc1)S(C)(=O)=O (stereo not given)	-20%	-23%	-19%	-7%	?
Cn1ncc2c(O/N=C(\N)c3ccc(C(C)(C)C)cc3)ncnc21	i[7.34 µM]	14µM*	?	-12%[7.34 µM]	?
C=C(C)COc1ccc(-c2n[nH]c(C)c2Oc2ccccc2OC)c(O)c1	.	-27%	?	?	?
Cc1noc(C)c1CSc1nc2[nH]ncc2c(=O)n1-c1ccccc1	?	17%	?	?	4µM*
O=C(c1ccc2c(=O)n(CCc3ccccc3)c(=O)[nH]c2c1)N1CCN(c2ccccc2)CC1	-4%	-26%	10%[46.1 µM]	-2%	?
C=CCn1c(SCc2c(C)noc2C)nc2sc3c(c2c1=O)CCCC3	.	-1%	21µM*	.	?
CC(C)(C)n1ncc2c(=O)n(CC(=O)OCc3ccccc3)cnc21	.	14µM*	?	-19%	?
Cc1ccc(NC(=O)c2ccc3c(c2)OCO3)cc1S(=O)(=O)N1CCOCC1	.	-4%	.	.	.
C=C1[C@@H](O)[C@@H]2O[C@]3(CC[C@H](/C=C/[C@@H](C)[C@@H]4CC(C)=CC5(O[C@H](C[C@@](C)(O)C(=O)OC)CC[C@H]5O)O4)O3)CC[C@H]2O[C@@H]1[C@@H](O)C[C@H](C)[C@H]1OC2(CCCCO2)CC[C@H]1C (stereo not given in full)	1.3µM*	10%	.	1.3µM*	.
CCOC(=O)C1=C(C)NC(C)=C(C(=O)OC)[C@H]1c1cccc([N+](=O)[O-])c1	25%	-17%	-20%	-20%	.
CN1c2ccccc2C(C)(C)C12CC(c1ccc(S(=O)(=O)N3CCCCC3)cc1)=NO2 (stereo not given)	-3%	4%	0.16µM*	11%	0.18µM*
COc1ccc(C2CC(C(F)(F)F)n3nc(C(=O)N(C)Cc4cn(C)nc4C)c(Cl)c3N2)cc1 (stereo not given)	.	-18%	-13%	-8%	-2%
CCCN(CCC)S(=O)(=O)c1ccc(NC(=O)Cc2cccs2)cc1	-20%	22%	-22%	-12%	-80%[14.3 µM]
O=C(CC(=O)c1ccccc1)Nc1ccc2c(c1)OCCO2	.	5%	?	-1%	8.9µM*
CCc1ccc(NC(=O)[C@H](Cc2c[nH]c3ccccc23)NC(=O)[C@@H]2Cc3ccccc3CN2)cc1	5µM*	8%	.	12%	.
CCOc1cc2nc3c4ccccc4n(C)c3nc2cc1OCC	i	9%	13%	-14%	-4%
CN(c1cccc(NC(=O)c2ccc(N(C)S(=O)(=O)c3ccccc3)cc2)c1)S(C)(=O)=O	.	14µM*	16µM*	.	?

Bioassay records as filed in PubChem.
